The results in this text go back to article PMC4336329 (PLoS ONE, 2015).

About 14,000 (4.5%) of roughly 310,000 compounds showed an effect of 50% or more. Effects have a minus sign here. This excerpt belongs to a sample that is enriched for strong results.
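Also: peak tail current of the secondary pulse compared with the same well before compound.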

Sequence of human ether-à-go-go-related gene (hERG) potassium channel (Q12809 whole entry, looked up): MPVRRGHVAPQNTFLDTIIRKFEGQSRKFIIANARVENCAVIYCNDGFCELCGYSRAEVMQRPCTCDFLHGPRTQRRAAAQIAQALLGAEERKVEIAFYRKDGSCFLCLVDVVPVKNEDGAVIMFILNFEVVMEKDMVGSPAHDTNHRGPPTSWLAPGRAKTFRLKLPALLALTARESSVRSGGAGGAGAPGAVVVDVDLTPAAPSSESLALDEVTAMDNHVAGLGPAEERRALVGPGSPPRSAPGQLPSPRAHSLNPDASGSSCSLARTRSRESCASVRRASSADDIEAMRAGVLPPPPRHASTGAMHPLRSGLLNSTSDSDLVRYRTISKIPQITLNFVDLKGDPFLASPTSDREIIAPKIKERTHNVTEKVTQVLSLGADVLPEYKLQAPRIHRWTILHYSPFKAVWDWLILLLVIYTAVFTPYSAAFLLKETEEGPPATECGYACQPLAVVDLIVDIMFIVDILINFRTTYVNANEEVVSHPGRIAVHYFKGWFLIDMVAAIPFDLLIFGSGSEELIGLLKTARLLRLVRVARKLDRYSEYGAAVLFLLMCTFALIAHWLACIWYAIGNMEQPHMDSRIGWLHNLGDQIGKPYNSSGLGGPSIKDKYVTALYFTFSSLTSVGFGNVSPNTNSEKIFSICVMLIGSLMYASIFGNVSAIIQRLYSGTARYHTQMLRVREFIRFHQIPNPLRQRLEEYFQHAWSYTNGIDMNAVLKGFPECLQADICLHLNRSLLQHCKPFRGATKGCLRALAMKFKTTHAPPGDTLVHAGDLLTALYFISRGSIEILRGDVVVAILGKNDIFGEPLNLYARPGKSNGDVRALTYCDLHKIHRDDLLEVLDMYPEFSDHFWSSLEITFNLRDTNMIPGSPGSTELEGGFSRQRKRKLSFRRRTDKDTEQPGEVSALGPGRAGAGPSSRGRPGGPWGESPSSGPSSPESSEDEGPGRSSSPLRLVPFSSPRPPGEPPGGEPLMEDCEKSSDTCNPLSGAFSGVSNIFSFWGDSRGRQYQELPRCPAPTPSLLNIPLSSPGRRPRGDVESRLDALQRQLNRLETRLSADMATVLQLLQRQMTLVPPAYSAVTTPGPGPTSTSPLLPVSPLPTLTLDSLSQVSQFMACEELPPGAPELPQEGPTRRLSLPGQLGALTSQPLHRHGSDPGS

This experiment has as its target human ether-à-go-go-related gene (hERG) potassium channel (human, UniProt Q12809). Put plainly: primary screen, population patch clamp on CHO cells stably expressing hERG; higher = less effect of the substance.
Consider `CC1(C)C2CCC(C2)C1(C)NC(=O)CN1CCCC1.Cl` (centres unmarked), for which the “hERG current change (%, negative = inhibition) at 10uM” value is -0.213%.

As for `CCn1cc(C(=O)NCCC(C)C)c(=O)c2cc(F)c(N3CCN(C(=O)c4ccco4)CC3)cc21`, the “hERG current change (%, negative = inhibition) at 10uM” value came out at -11.3%.

As for `COCCNc1ccnc2c(Cl)cccc12`, the “hERG current change (%, negative = inhibition) at 10uM” value is -81.9%.

As to `O=C(COc1ccccc1Br)N1CCN(C(=O)c2cccs2)CC1`, the “hERG current change (%, negative = inhibition) at 10uM” value is on record as -32.2%.

On to `CCOc1ccc(S(=O)(=O)N(C)c2ccc(OCC(=O)Nc3nccs3)cc2)cc1`, for which the “hERG current change (%, negative = inhibition) at 10uM” value is reported as 10.1%.

In the case of `COc1ccc(CNCc2ccc3c(c2)OCO3)cc1Br.O=C(O)C(=O)O`, the “hERG current change (%, negative = inhibition) at 10uM” value stood at -23.1%.

As for `O=C(C[n+]1ccc(/C=C/c2ccccc2)cc1)c1ccc2c(c1)OCCO2.[Br-]`, the “hERG current change (%, negative = inhibition) at 10uM” value is listed as -50.2%.

`CCN(c1ccccc1C)S(=O)(=O)c1cc2c3c(c1)CCC(=O)N3CCC2`: the “hERG current change (%, negative = inhibition) at 10uM” value was -11.2%.

Take `Cc1ccc(Cn2c(C)cc3c(c2=O)C(c2cccs2)C(C#N)=C(N)O3)cc1` (centres unmarked): the “hERG current change (%, negative = inhibition) at 10uM” value is on record as 15.8%.

For the compound `O=C(Nc1nnc(SCC(=O)N2CCCCC2)s1)c1cccs1`, the “hERG current change (%, negative = inhibition) at 10uM” value is 4.86%.

`Cn1c(CN2CCCCC2)nc2cc(NS(=O)(=O)c3ccc(Cl)cc3)ccc21`: the “hERG current change (%, negative = inhibition) at 10uM” value is -62.5%.

For `O=C(CNC(=O)c1ccc(Cl)cc1Cl)OCN1C(=O)c2ccccc2C1=O`, the “hERG current change (%, negative = inhibition) at 10uM” value is 3.68%.

Take `COc1ccc(C(=O)C(C)OC(=O)c2nc3nccc(C)n3n2)cc1` (centres unmarked): the “hERG current change (%, negative = inhibition) at 10uM” value was 2.98%.

Consider `O=C(Nc1c(-c2ccccc2)nc2ncccn12)c1cc2ccccc2oc1=O`, for which the “hERG current change (%, negative = inhibition) at 10uM” value is given as -12.2%.

`Cc1nc(C)c(C(=O)C2=C(O)C(=O)N(CCN3CCOCC3)C2c2cccs2)s1` (centres unmarked): the “hERG current change (%, negative = inhibition) at 10uM” value worked out at 5.12%.

As to `Cc1sc2nc(C(C)C)nc(SCC(=O)NCc3ccco3)c2c1C`, the “hERG current change (%, negative = inhibition) at 10uM” value is on record as 2.82%.

For `O=C(C/C=N/OCc1ccc(Cl)cc1Cl)c1ccccc1`, the “hERG current change (%, negative = inhibition) at 10uM” value is -6.79%.

Regarding `O=[N+]([O-])c1ccc(N2CCN(CCO)CC2)cc1Sc1nc2ccccc2[nH]1`, the “hERG current change (%, negative = inhibition) at 10uM” value is recorded as -12.4%.

With `COc1cc(NC(=O)c2ccccc2)ccc1NC(=O)c1cc2ccccc2o1`, the “hERG current change (%, negative = inhibition) at 10uM” value is listed as 25.8%.

As for `CCOC(=O)C1CCN(S(=O)(=O)c2ccc3c4c(cccc24)C(=O)N3)CC1`, the “hERG current change (%, negative = inhibition) at 10uM” value is given as -54.6%.

Regarding `COc1cc2c(cc1OC)C(COc1ccc([N+](=O)[O-])cc1)N(C(C)=O)CC2` (centres unmarked), the “hERG current change (%, negative = inhibition) at 10uM” value is given as -77.4%.

On to `Cc1c(CN2CCN(CC(C)(C)C)C(CCO)C2)[nH]c2ccccc12` (centres unmarked), for which the “hERG current change (%, negative = inhibition) at 10uM” value turned out to be 12.2%.

In the case of `COCc1cc(CN2CCCC(C(=O)Nc3cccc(-n4cnnn4)c3)C2)ccc1OC` (centres unmarked), the “hERG current change (%, negative = inhibition) at 10uM” value is listed as -6.58%.

For `CC(=O)c1c(C)[nH]c(C(=O)CSc2nc3ccccc3c(=O)n2CCCN2CCOCC2)c1C`, the “hERG current change (%, negative = inhibition) at 10uM” value is on record as -15.5%.

For `CCc1noc(C)c1C(=O)N1CCN(S(=O)(=O)c2cc(C)ccc2C)CC1`, the “hERG current change (%, negative = inhibition) at 10uM” value is -1.66%.

Consider `O=[N+]([O-])c1ccc(CSc2ccc(S(=O)(=O)N3CCCC3)cn2)cc1`, for which the “hERG current change (%, negative = inhibition) at 10uM” value is reported as -32.6%.

Consider `Cc1ccc(-n2ncc3c2CC(C)(C)CC3NC(=O)c2ccncc2)cc1` (centres unmarked), for which the “hERG current change (%, negative = inhibition) at 10uM” value was -72.2%.

Regarding `Clc1ccc(OCCCNCc2ccccc2)c2ccccc12.O=C(O)C(=O)O`, the “hERG current change (%, negative = inhibition) at 10uM” value was -1.92%.

Take `CCc1ccc(CN(C)C(=O)CC2C(=O)NCCN2Cc2ccoc2)cc1` (centres unmarked): the “hERG current change (%, negative = inhibition) at 10uM” value was 4.18%.

`Cc1nc2ccccc2c(=O)n1CCN1CCOCC1`: the “hERG current change (%, negative = inhibition) at 10uM” value is 4.18%.

`O=C(NCCc1c[nH]c2ccccc12)C(=O)NCC(c1ccco1)N1CCN(c2ccc(F)cc2)CC1` (centres unmarked): the “hERG current change (%, negative = inhibition) at 10uM” value is 7.65%.

In the case of `Cc1ccc(NC(=O)c2cc(NC(=O)c3ccco3)ccc2N2CCCCC2)cc1`, the “hERG current change (%, negative = inhibition) at 10uM” value is given as 13%.

As for `O=C(COC(=O)/C=C/c1ccc(Br)o1)NC1CCCCC1`, the “hERG current change (%, negative = inhibition) at 10uM” value stood at 11%.

For the compound `CCNc1nc(-c2ccc(OC(F)F)cc2)c(C)s1`, the “hERG current change (%, negative = inhibition) at 10uM” value was 15.1%.

On to `COc1ccc(N=NC2=C(O)CC(C)(C)CC2=O)cc1`, for which the “hERG current change (%, negative = inhibition) at 10uM” value stood at -9.39%.

Take `COc1ccc(S(=O)(=O)NCC(c2cccnc2)N2CCN(c3ccccc3)CC2)cc1C` (centres unmarked): the “hERG current change (%, negative = inhibition) at 10uM” value is -79.2%.

Turning to `Cc1nn2c(NCCN(C)C)c3c(nc2c1-c1ccccc1)CCCC3`, the “hERG current change (%, negative = inhibition) at 10uM” value was -41.4%.

With `CC(C)[C@H](NC(=O)OC(C)(C)C)C(=O)N1CCC(C(=O)N[C@@H](C)C(=O)Nc2ccc(F)cc2)CC1`, the “hERG current change (%, negative = inhibition) at 10uM” value is reported as 10.7%.

With `CCc1nnc2n1N=C(c1ccc([N+](=O)[O-])cc1)CS2`, the “hERG current change (%, negative = inhibition) at 10uM” value is given as -65.5%.

In the case of `C=CCNc1nc(-c2c(C)nc3sccn23)cs1`, the “hERG current change (%, negative = inhibition) at 10uM” value is -10.1%.

Consider `Cl.O=c1c(-c2ccccc2)coc2c(CN3CCCCC3)c(O)ccc12`, for which the “hERG current change (%, negative = inhibition) at 10uM” value is listed as 14.6%.

In the case of `CC1CCN(c2ccc3nnc(CCC(=O)Nc4ccc(F)cc4)n3n2)CC1`, the “hERG current change (%, negative = inhibition) at 10uM” value is -39.6%.

With `COc1ccc(NC(=O)C23CC4CC(C2)CC(n2cnc(Br)n2)(C4)C3)cc1OC`, the “hERG current change (%, negative = inhibition) at 10uM” value is listed as -2.41%.

In the case of `O=C(NC(=S)N1CCOCC1)c1ccc(F)cc1`, the “hERG current change (%, negative = inhibition) at 10uM” value is given as 24.4%.

Regarding `CCCS(=O)(=O)N1CCC(C(=O)NCCN2CCC(Cc3ccccc3)CC2)CC1`, the “hERG current change (%, negative = inhibition) at 10uM” value is listed as -57.6%.

With `O=C(/C=C/c1ccccc1[N+](=O)[O-])OCC(=O)N1CCCC1`, the “hERG current change (%, negative = inhibition) at 10uM” value is 12%.

Regarding `Cc1cc(C)nc(-n2nc(C)cc2NC(=O)CN2CCc3ccccc3C2)n1`, the “hERG current change (%, negative = inhibition) at 10uM” value was -68.7%.

For `CCC(C)(CC(=O)Nc1nccs1)c1ccccc1` (centres unmarked), the “hERG current change (%, negative = inhibition) at 10uM” value turned out to be 7.66%.

For the compound `COc1ccc(C2=NOC(Cn3nc(C(=O)NCc4ccc5c(c4)OCO5)cc3-c3ccccc3)C2)cc1` (centres unmarked), the “hERG current change (%, negative = inhibition) at 10uM” value is given as -17.4%.

With `CCOc1cccc(OCCOCCN(C)Cc2ccccc2)c1`, the “hERG current change (%, negative = inhibition) at 10uM” value is recorded as -49.3%.

For the compound `COc1cc(C)cc(CN2CCC(Cc3ccccc3)CC2)c1O`, the “hERG current change (%, negative = inhibition) at 10uM” value is recorded as -52.2%.

As to `COc1ccc(S(=O)(=O)N(C)CC(=O)NCCN2CCOCC2)cc1Cl`, the “hERG current change (%, negative = inhibition) at 10uM” value was 6.98%.

Take `Cc1c(C)c2ccc(OC(C)C(=O)NC3CC(C)(C)NC(C)(C)C3)cc2oc1=O` (centres unmarked): the “hERG current change (%, negative = inhibition) at 10uM” value is recorded as 7.7%.

`COc1cccc(NS(=O)(=O)c2ccc3[nH]cc(C(=O)NCCC(C)C)c(=O)c3c2)c1`: the “hERG current change (%, negative = inhibition) at 10uM” value is 13.9%.

Regarding `Cc1cccn2c(=O)c3cc(C(=O)NCCc4ccccc4)c(=N)n(CC4CCCO4)c3nc12` (centres unmarked), the “hERG current change (%, negative = inhibition) at 10uM” value is on record as -82.3%.

As for `O=C(N/N=C\c1cn(-c2ccccc2)nc1-c1ccccc1)c1ccc2c(c1)OCO2`, the “hERG current change (%, negative = inhibition) at 10uM” value was found to be 11.3%.
